IMPase inh: cell-permeable inhibitors of inositol monophosphatase (IMPase); inhibition (IP1 accumulation), % at 46.1 µM; 120,000 tested, under 10 active; CHO-M1 cells, IP1 accumulation, HTRF TR-FRET ratio; P97697; active means well fitted curve in the direction sought with a large enough effect in the signal ratio, not every such curve was filed as active; inconclusive means small, poorly fitted or top-dose-only effect, or a change in a side signal; inactive means no such curve, though single readings can be large or run the other way; the % refers to the signal ratio;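 further: cells stimulated with carbachol in lithium chloride buffer; plate controls were DMSO basal wells for no effect and reference inhibitor wells for full effect; higher means more IMPase inhibition seen as more IP1 and lower FRET ratio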
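Carbachol-driven Gq signalling in CHO-M1 cells (2000/well) generates IP1. Compounds that block IMPase raise IP1 and so reduce the FRET signal from Eu-anti-IP1 and d2-IP1 after a 10 min room-temperature lysis.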
ALDH1A1 block: inhibitors of human aldehyde dehydrogenase 1A1 | Purified ALDH1A1, NADH fluorescence, propionaldehyde substrate | AID 1030 | P00352 | Potency, µM (highest dose often 75.3 µM), without a hit: top-dose activity, negative = inhibition, actives largely listed as inhibitors | 7.3% of 220,000 active;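 further: potency means the concentration at half of the fitted maximal effect; plate controls were no enzyme wells and a reference inhibitor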
Target sequence (P00352 whole entry, looked up): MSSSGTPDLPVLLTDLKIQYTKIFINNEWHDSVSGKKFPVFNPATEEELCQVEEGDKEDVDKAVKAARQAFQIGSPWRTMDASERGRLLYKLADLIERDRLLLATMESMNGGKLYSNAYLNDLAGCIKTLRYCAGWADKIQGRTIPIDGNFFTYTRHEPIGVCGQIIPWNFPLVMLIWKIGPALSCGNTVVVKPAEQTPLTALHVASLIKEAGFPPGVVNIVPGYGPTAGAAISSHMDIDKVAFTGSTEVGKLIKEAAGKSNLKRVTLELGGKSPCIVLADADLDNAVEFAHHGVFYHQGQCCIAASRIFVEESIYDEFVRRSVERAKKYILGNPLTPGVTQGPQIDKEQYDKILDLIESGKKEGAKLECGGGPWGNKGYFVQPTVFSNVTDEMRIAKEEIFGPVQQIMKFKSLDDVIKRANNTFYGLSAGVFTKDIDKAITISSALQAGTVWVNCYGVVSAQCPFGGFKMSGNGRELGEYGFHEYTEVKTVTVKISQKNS
HPGD block: blocks human HPGD enzyme activity; 4.3% of 150,000 active; purified HPGD, NADH fluorescence kinetic, PGE2 substrate; Potency, µM, without a hit: at the highest dose activity change, negative = inhibition, hits mostly inhibitors; further: potency means the concentration at half of the fitted maximal effect
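NADH formation kinetics: reaction with 30 uM PGE2 and 1 mM NAD+ (final), 20 nM enzyme, Tris-HCl pH 8 with Tween 20, after 15 min compound preincubation at room temperature. Fluorescence change, last versus first of five reads.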
* marks the source's active call; other numbers are inactive results; [ ] = remark or other dose. A selection: hits, their analogues and other compounds. The true share with any hit is near 9%. Unless noted, the call rests on the fitted dose curve; in most records, active means well fitted inhibition curve with a large enough effect (not every such curve was filed as active); inconclusive means small, poorly fitted or top-dose-only effect, or another doubt; inactive means no such curve, though single readings can be large or run the other way. Unless noted, on the % scale 0 is the no-effect control and ±100 the full control effect.

Results for COc1ccc(NC(=O)Cn2cc(S(=O)(=O)N3CCN(c4ccccc4F)CC3)c3ccccc3c2=O)cc1Cl ?
IMPase inh: 3

Results for CCCOC(=O)Nc1cccc(C(C)=O)c1 ?
IMPase inh: -1; ALDH1A1 block: -1%; HPGD block: 10µM*

How did COc1ccccc1C1CCN(C(=O)c2cccc([N+](=O)[O-])c2)CC1 do in these assays?
ALDH1A1 block: -6%

Results for CC(=O)Nc1ccc(/C=N/NC(=S)NC(C)C)cc1 ?
ALDH1A1 block: 1%

What do the screens show for `O=C(Nc1ncccn1)c1cc([N+](=O)[O-])cc([N+](=O)[O-])c1`?
ALDH1A1 block: 5%; HPGD block: -10%

Results for O=C(CN1CCOCC1)c1c[nH]c2ccccc12 ?
IMPase inh: 4; ALDH1A1 block: -5%; HPGD block: 0%

How did COc1ccc(C(=O)Cn2nnc(-c3ccccc3NC(=O)C3CCCCC3)n2)cc1 do in these assays?
IMPase inh: -1; ALDH1A1 block: 0.28µM*; HPGD block: -13%

How did O=C(NNC(=O)c1ccccc1[N+](=O)[O-])c1ccccc1[N+](=O)[O-] do in these assays?
ALDH1A1 block: 22µM*

How did CCOc1ccc(S(=O)(=O)Nc2ccc3c(c2)c(C(C)=O)c(C)n3S(=O)(=O)c2ccc(OCC)cc2)cc1 do in these assays?
IMPase inh: 2

How did O=C(Nc1ccc(F)cc1)NC1CCN(Cc2nnnn2Cc2ccco2)CC1 do in these assays?
IMPase inh: 6; ALDH1A1 block: 18µM*; HPGD block: 2%

What do the screens show for `COCC(C)NC(=O)CCS(=O)(=O)c1nc(-c2ccc(OC)cc2)cc(C(F)(F)F)n1` (centres undefined)?
IMPase inh: 6; ALDH1A1 block: -9%; HPGD block: -26%

How did O=C(NCCC1=CCCCC1)C1CCN(C(=O)c2ccc(Br)cc2)CC1 do in these assays?
IMPase inh: 5; ALDH1A1 block: inconclusive

Results for Cc1ccc(C(=O)Nc2nnc(NC(=S)Nc3ccccc3)s2)cc1 ?
ALDH1A1 block: 22µM*

What do the screens show for `CN(NC(=O)Nc1ccccc1)c1cnn(C)c(=O)c1Cl`?
ALDH1A1 block: 16%

Results for CCCCNS(=O)(=O)c1ccc2nc(SCC(=O)c3ccccc3OC)[nH]c2c1 ?
IMPase inh: 2; ALDH1A1 block: inconclusive; HPGD block: 28µM*

What do the screens show for `O=C(Nc1ccon1)c1csc2ccccc12`?
IMPase inh: -3; ALDH1A1 block: inconclusive; HPGD block: 25µM*

Results for O=C1OC(/C=C/c2ccccc2)=NC/1=C\c1cccnc1 ?
ALDH1A1 block: 5%

Results for CN(C)c1ccc(C=C2C(=O)OC(C)(C)OC2=O)cc1 ?
ALDH1A1 block: 0.79µM*

Results for C=CCc1cccc(C2Nc3ccccc3C(=O)N2O)c1O (centres undefined) ?
IMPase inh: 11; ALDH1A1 block: 2%; HPGD block: 7.1µM*

What do the screens show for `COc1cccc(NC(=S)N(Cc2ccc(Cl)cc2)Cc2ccc(C(=O)O)cc2)c1`?
ALDH1A1 block: -9%

Results for Cc1noc(C)c1-c1cc(N(C)C)ncn1 ?
ALDH1A1 block: 7%; HPGD block: -13%

Results for COc1ccc(NC(=O)CN2CCCCC2)cc1 ?
IMPase inh: -4; ALDH1A1 block: -18%; HPGD block: -25%

How did COc1ccc(NS(=O)(=O)c2ccc(NC(=O)C3CCCO3)cc2)cc1 (centres undefined) do in these assays?
IMPase inh: -5; ALDH1A1 block: 9%; HPGD block: -25%

What do the screens show for `S=C(NNc1ccnc2cc(Cl)ccc12)Nc1ccccc1Cl`?
ALDH1A1 block: inconclusive; HPGD block: 25µM*

What do the screens show for `COc1ccc(-c2[nH]ncc2/C=C(/C#N)C(=O)NC2CCCCCC2)cc1`?
IMPase inh: 9; ALDH1A1 block: inconclusive; HPGD block: inconclusive

Results for COc1cccc(CNc2ccc(N3CCCCC3)cc2)c1OC ?
IMPase inh: 4; ALDH1A1 block: 4µM*; HPGD block: -14%

Results for O=C(O)c1c[nH]c2c(ccc3[nH]cc(C(=O)O)c(=O)c32)c1=O ?
ALDH1A1 block: -10%[13.5 µM]; HPGD block: -13%

How did COc1cc(/C=N/NS(=O)(=O)c2ccccc2)ccc1OS(=O)(=O)c1ccc(C)cc1 do in these assays?
ALDH1A1 block: 7.9µM*; HPGD block: -19%

How did O=C(NCC1CCN(S(=O)(=O)c2ccccc2)CC1)Nc1ccc(F)cc1F do in these assays?
ALDH1A1 block: -1%

Results for CN(C)CC(O)COC(c1ccc(Cl)cc1)c1ccc(Cl)cc1 (centres undefined) ?
ALDH1A1 block: 5%

What do the screens show for `COC(=O)C1CCN(CC(=O)Nc2cc(Cl)ccc2OC)CC1`?
ALDH1A1 block: 10%

How did O=C(CSc1nnc(-c2cccs2)o1)Nc1cccc(S(=O)(=O)N2CCCCC2)c1 do in these assays?
ALDH1A1 block: -5%; HPGD block: -18%

How did CC1CCN(c2[nH]c(=S)c(C#N)c3c2CCCC3)CC1 do in these assays?
IMPase inh: -28; ALDH1A1 block: 10µM*; HPGD block: 11µM*

Results for Cc1cccc(NC(=O)NCCN2C(=O)C3C4C=CC(C4)C3C2=O)c1 (centres undefined) ?
IMPase inh: 4; ALDH1A1 block: inconclusive; HPGD block: 0%

What do the screens show for `Cc1ccc2oc3c(c(=O)c2c1)C(c1cccc(O)c1)N(CCCN1CCOCC1)C3=O` (centres undefined)?
IMPase inh: 5

What do the screens show for `Cc1cccc(OCc2n[nH]c(=S)o2)c1C`?
ALDH1A1 block: 18µM*

Results for CCCCCC(=O)O[C@H](CC(=O)O)C[N+](C)(C)C ?
IMPase inh: 4; ALDH1A1 block: 6%; HPGD block: -8%

What do the screens show for `COc1ccc(CC(=O)NC2CCN(CC(=O)Nc3ccc4c(c3)OCCO4)CC2)cc1OC`?
IMPase inh: 5; ALDH1A1 block: -8%; HPGD block: -5%

What do the screens show for `COc1ccc(OC)c(C2C(C#N)=C(N)Oc3cc(N)ccc32)c1` (centres undefined)?
IMPase inh: 8; ALDH1A1 block: 11µM*; HPGD block: -7%

How did C=CCNC(=O)/C(C#N)=C/c1ccc(OS(=O)(=O)c2ccc(C)cc2)c(OC)c1 do in these assays?
ALDH1A1 block: 25µM*; HPGD block: 28µM*

What do the screens show for `O=C(Nc1cccc(Oc2c(F)c(F)c(F)c(F)c2F)c1)N1C[C@@H]2C[C@@H](C1)c1cccc(=O)n1C2`?
IMPase inh: 9; ALDH1A1 block: 3%

Results for CN(C)C1C(=O)C(C(N)=O)C(=O)C2(O)C(=O)C3C(=O)c4c(O)ccc(Cl)c4C(O)C3CC12 (centres undefined) ?
ALDH1A1 block: -7%; HPGD block: -20%

Results for O=C(O)c1ccccc1SCC(=O)N1CCCCC1 ?
IMPase inh: 3; ALDH1A1 block: 11%; HPGD block: -6%

What do the screens show for `CN(C)CCCNCCCNC(=O)c1ccncc1`?
IMPase inh: 10; ALDH1A1 block: -6%; HPGD block: -5%
